# Active and inactive are the calls of the source.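 The calls were made as follows, unless noted: active = inhibition above 20% together with a positive visual image hit; inconclusive = visual image hit but inhibition not above 20%; inactive = no visual image hit.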
# How the values were obtained:
# [1] = inhibitors of TNFa-induced NFkB p65 translocation, primary screen, imaging, HUVEC, MLSMR starter and 10KST1 sets (AID 438); details: HUVEC TNFa-induced p65 nuclear translocation; cell count: measured here: nuclei count (cytotoxicity indicator), at 2.08 µM; inhibition: at 2 µM, stronger effect = higher value, 0% TNFa-plus-vehicle, 100% no-TNFa wells;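 also: compound added about 3h40 before a 20 min TNFalpha stimulation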;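 as to inhibition: signal is the nuclear over cytoplasmic p65 intensity ratio per well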
# [2] = inhibitors of mutant huntingtin aggregation, primary screen, imaging, exon1htt(103Q)mCFP cells, high-content imaging (AID 483;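 active = visual image review flags a hit and inhibition of aggregation exceeds 20%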;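 also: compound exposure lasted 3 days before fixation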;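 as to nuclei count: percent of the per-plate median nuclei count of sample wells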); details: exon1htt(103Q)mCFP cell line, aggregate imaging, at 2 µM; inhibition of aggregation: stronger effect = higher value; nuclei count: measured here: cell count, toxicity
# [3] = inhibitors of E-selectin induction by TNFa, primary screen, imaging, HUVEC, immunofluorescence, MLSMR starter and 10KST1 sets (AID 487;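 active = visually confirmed hit in the image check and inhibition above 20%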;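 as to inhibition: signal is fraction of cell area covered by stained E-selectin grains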;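 as to nuclei count: 100% = median nuclei count of all wells on the same plate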); details: HUVEC TNFalpha-induced E-selectin immunofluorescence imaging, at 2 µM; inhibition: stronger effect = higher value; nuclei count: measured here: cell number, toxicity
# [4] = target: Voltage-gated potassium channel subunit beta-2 (Rattus norvegicus) (UniProt P62483); assay: KvBeta enzyme negative modulators, primary screen, biochemical, NADPH fluorescence (AID 622;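 active = fluorescence slope higher than the sample average by over 3 SD, cut at about -0.22 in these data, passing the limit was not always enough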;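 also: slope of raw intensity against log time taken from 70 to 1610 s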); details: recombinant KvBeta, 4-cyanobenzaldehyde reduction, at 10 µM, stronger effect = higher value
# Voltage-gated potassium channel subunit beta-2 (Rattus norvegicus), sequence (P62483 whole entry, looked up): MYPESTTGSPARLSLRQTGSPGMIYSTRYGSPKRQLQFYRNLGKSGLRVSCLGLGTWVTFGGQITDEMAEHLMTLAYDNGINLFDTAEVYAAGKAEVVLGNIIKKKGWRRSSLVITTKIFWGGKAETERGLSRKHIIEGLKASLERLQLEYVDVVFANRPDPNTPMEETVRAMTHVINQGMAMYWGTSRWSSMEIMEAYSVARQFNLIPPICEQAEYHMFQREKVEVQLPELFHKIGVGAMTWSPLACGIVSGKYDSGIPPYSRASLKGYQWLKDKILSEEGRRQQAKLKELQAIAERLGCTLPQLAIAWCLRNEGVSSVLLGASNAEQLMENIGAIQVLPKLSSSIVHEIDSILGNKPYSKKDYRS
# [5] = target: Voltage-gated potassium channel subunit beta-2 (Rattus norvegicus) (UniProt P62483); assay: KvBeta positive modulators, primary screen, biochemical, NADPH fluorescence (AID 623;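 active = NADPH fluorescence slope more negative than the mean of all samples by about 3 SD, 99.7% confidence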;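 also: fluorescence intensity change per second fitted from 20 to 320 s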); details: Recombinant KvBeta, NADPH fluorescence decrease slope, 10 min; at 10 µM; stronger effect = lower value
# [6] = target: Alpha-2C adrenergic receptor (Homo sapiens) (UniProt P18825); assay: modulators of alpha2C/GIRK thallium flux, primary screen, cell-based, HEK293 alpha2C/GIRK1/2 (AID 624;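 active = fluorescence slope after compound addition differing from the mean of all screened samples at 99.7% confidence, in either direction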;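 also: slope of fluorescence ratio to pre-addition baseline per second over 15 to 24 s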); details: thallium flux BTC fluorescence, at 10 µM, actives lie on both sides
# Alpha-2C adrenergic receptor (Homo sapiens), sequence (P18825 whole entry, looked up): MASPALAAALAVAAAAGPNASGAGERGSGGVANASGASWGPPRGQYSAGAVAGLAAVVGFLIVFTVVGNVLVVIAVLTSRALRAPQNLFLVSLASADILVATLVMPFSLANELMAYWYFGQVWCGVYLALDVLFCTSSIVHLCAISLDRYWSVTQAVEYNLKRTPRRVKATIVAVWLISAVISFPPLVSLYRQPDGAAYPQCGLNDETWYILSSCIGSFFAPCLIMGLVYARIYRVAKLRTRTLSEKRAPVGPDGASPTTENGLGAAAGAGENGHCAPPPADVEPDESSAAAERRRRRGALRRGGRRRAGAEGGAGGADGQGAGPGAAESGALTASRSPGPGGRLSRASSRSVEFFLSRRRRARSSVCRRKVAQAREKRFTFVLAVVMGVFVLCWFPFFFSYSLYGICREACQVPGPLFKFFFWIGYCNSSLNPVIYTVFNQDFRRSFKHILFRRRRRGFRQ
# [7] = inhibitors of Sendai virus-induced IRF3 signaling, primary screen, TLR/RLR signaling modifier project, cell-based, Sendai virus stimulus, luciferase, 10K MLSCN set (AID 602276;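 active = inhibition at or above 50% at 10 µM; inactive = inhibition below 50%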;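 also: firefly luciferase from ISG56 promoter only with Renilla not read in this screen; 0% = Sendai virus plus DMSO and 100% = medium plus DMSO without virus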); details: HEK293 RL24 IRF3 luciferase reporter, at 10 µM, stronger effect = higher value
# [8] = inhibitors of poly I:C-induced TLR3 signaling, primary screen, cell-based, poly I:C stimulus, luciferase, 10K MLSCN set (AID 602277;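 active = inhibition of the reporter signal at or above 50%; inactive = inhibition below 50%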); details: HEK293-TLR3 RL24 IRF3 luciferase reporter, at 10 µM, stronger effect = higher value
SMILES,cell count [1],inhibition [1],inhibition of aggregation [2],nuclei count [2] [%],inhibition [3],nuclei count [3] [%],fluorescence slope [4],NADPH fluorescence slope [5],slope [6],inhibition [7],inhibition [8]
COc1ccc(OC)c(Nc2nc(-c3sc(N)nc3C)cs2)c1,715,-8.6% (inactive),11.3% (inactive),104,-77.1% (inactive),105,-0.34 (inactive),-4.1e-05 (inactive),0.00384 (inactive),-4.79% (inactive),-10.6% (inactive)
C=CCn1c(COc2ccccc2)nnc1SCC(=O)C(C)(C)C,733,0.9% (inactive),-8.3% (inactive),102,7.8% (inactive),98.4,-0.449 (inactive),-3.9e-05 (inactive),0.00312 (inactive),3.19% (inactive),22.7% (inactive)
Cc1c(C(=O)NC2CCCc3ccccc32)oc2ccc(S(=O)(=O)N3CCOCC3)cc12 (centres undefined),500,-3% (inactive),27.1% (inactive),76.4,-32.9% (inactive),110,-0.489 (inactive),-6.3e-05 (inactive),0.0079 (inactive),17.5% (inactive),14.6% (inactive)
COc1cccc(-c2nc(CS(=O)CC(=O)NCCCOC(C)C)c(C)o2)c1 (centres undefined),193,-13% (inactive),5.9% (inactive),119,-27.1% (inactive),95.8,-0.486 (inactive),-9.9e-06 (inactive),0.00479 (inactive),11.4% (inactive),7.08% (inactive)
Cc1ccc2cccc(SCC(=O)N3CCOCC3)c2n1,286,-6.7% (inactive),28% (inactive),72.7,-45.8% (inactive),105,-0.327 (inactive),7.7e-06 (inactive),0.00384 (inactive),6.65% (inactive),31.6% (inactive)
CCN(CC)C(=O)CSc1nnc([C@@H](N)Cc2ccccc2)o1,673,1.7% (inactive),-2.7% (inactive),84.3,-0.8% (inactive),96,-0.499 (inactive),1.4e-05 (inactive),0.00547 (inactive),15.4% (inactive),22% (inactive)
Cc1cc(=O)n(-c2ccc3ccccc3n2)[nH]1,383,-0.7% (inactive),-7.3% (inactive),89.7,-37.6% (inactive),107,-0.436 (inactive),-5.1e-05 (inactive),0.00622 (inactive),17.4% (inactive),9.22% (inactive)
S=c1[nH]nc(-c2ccccc2)n1C1C=CCCC1 (centres undefined),240,0.4% (inactive),14.7% (inactive),94,-329% (inactive),146,-0.465 (inactive),-1.5e-05 (inactive),0.00318 (inactive),4.48% (inactive),35.6% (inactive)
CC1=C(C(=O)OC2CCCCC2)C(c2ccc(C)o2)C2=C(CC(C)(C)CC2=O)N1 (centres undefined),493,-2.4% (inactive),3.3% (inactive),122,-13.3% (inactive),112,-0.25 (inactive),-1.1e-05 (inactive),0.0052 (inactive),7.33% (inactive),29.1% (inactive)
O=C(NCc1ccco1)c1csc(Nc2ccccc2Cl)n1,484,-6.2% (inactive),-0.3% (inactive),118,-144% (inactive),233,-0.503 (inactive),-3.4e-05 (inactive),0.0062 (inactive),-50.5% (inactive),-12.9% (inactive)
CC1(C)Cc2ccccc2C(N)=C1C#N,331,-0.8% (inactive),35.2% (active),71.1,9.4% (inactive),102,-0.479 (inactive),2e-05 (inactive),0.00508 (inactive),-11.4% (inactive),-26.4% (inactive)
O=C(Nc1nc2c(s1)CCc1ccccc1-2)c1cccs1,637,-3.6% (inactive),-9.4% (inactive),115,30.8% (inactive),86.1,-0.361 (inactive),1.5e-05 (inactive),0.00613 (inactive),12.8% (inactive),-8.29% (inactive)
CCOC(=O)N1CCN(c2c(N3CCN(c4ccccn4)CC3)c(=O)c2=O)CC1,555,3.4% (inactive),25.3% (inactive),76.1,-24.6% (inactive),119,-0.506 (inactive),-5.8e-06 (inactive),0.00633 (inactive),9.82% (inactive),16.3% (inactive)
Cc1cccnc1NC(=O)CCCN1C(=O)c2ccccc2C1=O,366,1.7% (inactive),-11.4% (inactive),102,-32.4% (inactive),87.7,-0.409 (inactive),-6.3e-05 (inactive),0.00485 (inactive),11.3% (inactive),10.4% (inactive)

# Source: PubChem BioAssay
